Records with an inconclusive call do not appear. Activity calls are given as the source filed them. The call rests on the fitted dose curve; in most records, active means well fitted inhibition curve with a large enough effect; inconclusive means small, poorly fitted or top-dose-only effect; inactive means no such curve, though single readings can be large or run the other way.
assay: Primary qHTS for small molecule stabilizers of the endoplasmic reticulum resident proteome: Secreted ER Calcium Modulated Protein (SERCaMP) assay (AID 1508630); details: SH-SY5Y GLuc-SERCaMP (Gaussia luciferase released on ER calcium loss) secretion, thapsigargin, luminescence; series mostly up to 38.4 µM; activity change, negative = inhibition: at the top concentration
Method in brief: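 GLuc-SERCaMP-expressing SH-SY5Y cells, pretreated 16 h with compound, are challenged with thapsigargin to empty ER calcium stores; after 4 h, coelenterazine is added directly to the medium and luminescence is imaged.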
On the % scale 0 is the no-effect control and ±100 the full control effect.

Row | Compound | activity change, negative = inhibition
1 | CC(=O)OC[C@@]1(O)C[C@@]23CC[C@@H]4c5ccoc5CC[C@@]4(C)[C@@H]2CCC1C3 | 27.1% (inactive)
2 | O=c1[nH]c(-c2ccccc2O)nc2ccccc12 | 2.27% (inactive)
3 | C=C1C[C@]23C[C@@]1(O)CC[C@H]2[C@@]12C=C[C@H](O)C(C)(C(=O)O1)[C@H]2[C@@H]3CC(=O)O | -7.21% (inactive)
4 | CN[C@H]1CCc2cc(OC)c(OC)c(OC)c2-c2ccc(N[C@@H]3CCCCNC3=O)c(=O)cc21 | 39.2% (inactive)
5 | C[C@@H](C1[C@@H](O)CC2C3C=CC4C[C@@H](O)CC[C@]4(C)[C@H]3CC[C@@]21C)[C@@H]1CCCCN1 (stereo partly specified) | -29.1% (inactive)
6 | COc1ccc(C2c3[nH]c4ccccc4c3CC3C(=O)N(CCc4ccc(OC)c(OC)c4)CC(=O)N32)cc1 (stereo unspecified) | -28.8% (inactive)
7 | c1cnc2c(-c3nccc4c3[nH]c3ccccc34)cccc2c1 | 12.7% (inactive)
8 | CN(C)C(=O)OC1=C(c2ccccc2)Sc2ccccc2-n2cccc21 | 8.35% (inactive)
9 | COc1cc2c(cc1OC)-c1cc3cc(OC)c(OC)cc3c(=O)n1CC2 | -33% (inactive)
10 | O=c1oc2cc(O)ccc2cc1-c1ccc2c(c1)OCCO2 | -24.7% (inactive)
11 | COc1ccc(-c2cnc(-c3cccnc3)o2)cc1 | 8.28% (inactive)
12 | O=C1c2ccccc2-n2c1nc1ccccc1c2=O | 3.55% (inactive)
13 | O=C(O)c1ccc(-c2ccc3cc(C45CC6CC(CC(C6)C4)C5)c(O)cc3c2)cc1 | -16% (inactive)
14 | CC1=CC(=O)OC1Cc1ccc2ccccc2n1 (stereo unspecified) | 1.73% (inactive)
15 | C/C=C/c1ccc2oc(-c3ccc(O)cc3)c(C)c2c1 | 10.8% (inactive)
16 | O=C(O)C[C@@H]1NC(=O)[C@H](Cc2ccccc2)NC1=O | 5.11% (inactive)
